Bioassay records as filed in PubChem.
Peg3 prom inh: reduces Peg3 promoter-driven luciferase expression in HeLa; HeLa PEG-Prom luciferase reporter, luminescence, overnight; inhibition, % at 20 µM; 1.7% of 360,000 active; AID 588405;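 active = inhibition of at least 50% at 20 µM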
Mdm2 MdmX PPI: disrupts the human Mdm2-MdmX interaction | SaOS-2 split-luciferase Mdm2/MdmX complementation, luminescence | inhibition, % at 8 µM | 3% of 330,000 active | AID 485346;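 active = inhibition of at least 50% at 8 µM in the primary screen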
Target sequence (O15151 whole entry, looked up): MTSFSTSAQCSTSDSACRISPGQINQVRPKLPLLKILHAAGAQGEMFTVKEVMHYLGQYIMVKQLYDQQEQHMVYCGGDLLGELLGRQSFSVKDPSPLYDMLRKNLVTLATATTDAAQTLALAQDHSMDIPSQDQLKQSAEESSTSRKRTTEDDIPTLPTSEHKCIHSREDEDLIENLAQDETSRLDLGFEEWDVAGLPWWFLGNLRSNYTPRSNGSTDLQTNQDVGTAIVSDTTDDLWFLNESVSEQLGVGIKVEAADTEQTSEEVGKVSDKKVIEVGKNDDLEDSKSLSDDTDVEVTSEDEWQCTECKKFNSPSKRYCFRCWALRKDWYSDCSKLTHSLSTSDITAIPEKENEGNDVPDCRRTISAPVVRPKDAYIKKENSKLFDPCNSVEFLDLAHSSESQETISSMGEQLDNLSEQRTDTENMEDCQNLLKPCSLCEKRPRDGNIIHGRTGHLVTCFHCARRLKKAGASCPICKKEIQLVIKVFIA
Target sequence (Q00987 whole entry, looked up): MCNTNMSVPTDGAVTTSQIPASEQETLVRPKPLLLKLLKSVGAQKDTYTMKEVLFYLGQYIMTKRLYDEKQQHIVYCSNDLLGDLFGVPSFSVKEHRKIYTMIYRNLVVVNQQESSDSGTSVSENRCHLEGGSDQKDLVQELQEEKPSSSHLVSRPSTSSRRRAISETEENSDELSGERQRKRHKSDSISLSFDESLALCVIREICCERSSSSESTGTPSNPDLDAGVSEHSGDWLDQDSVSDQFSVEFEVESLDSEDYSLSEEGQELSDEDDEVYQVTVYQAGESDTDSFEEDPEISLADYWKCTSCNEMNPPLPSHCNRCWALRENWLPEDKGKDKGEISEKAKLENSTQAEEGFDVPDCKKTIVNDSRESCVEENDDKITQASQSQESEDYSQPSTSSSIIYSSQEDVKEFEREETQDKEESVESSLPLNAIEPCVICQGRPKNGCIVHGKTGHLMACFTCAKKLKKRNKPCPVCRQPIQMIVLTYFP
LGR2 inh: Drosophila LGR2 receptor signaling inhibition; HEK293 LGR2, CRE-luciferase, bursicon-stimulated, 4 h; inhibition, % at 9.99 µM; 0.35% of 380,000 active; AID 720647;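 active = drop in luminescence signal, shown as inhibition above about 50% in the replicate tests, limit read from the data, passing the limit was not always enough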;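 note: agonist challenge used bursicon conditioned medium at about half maximal strength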
KKLEB tox: reduces viability of KKLEB cystic fibrosis airway cells; AID 602141; activity change (cytotoxicity), % at 5 µM; 0.36% of 360,000 active; KKLEB CF airway cells viability, ATPlite luminescence, overnight; stronger effect = lower value; cells stimulated with P. aeruginosa culture filtrate;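 active = corrected activity change at or below -50% at 5 µM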
HSP90 inh: inhibitors of HSP90 luciferase refolding in rabbit reticulocyte lysate. AID 1789. luciferase refolding luminescence, 3 h. inhibition, % at 5.6 µM. 0.91% of 290,000 active;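 active = inhibition above the screen-wide mean plus 3 SD, computed separately per campaign, cut at about 16% in these data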;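 note: 0% = DMSO wells and 100% = 60 µM geldanamycin wells; inhibitors lower the luminescence because luciferase stays unfolded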
CF NFkB block: inhibitors of cystic fibrosis induced NF-kB | KKLEB NF-kB-GFP reporter, PAF-induced, GFP fluorescence overnight | inhibition, % at 5 µM | 0.86% of 360,000 active;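 active = at least 50% inhibition at 5 µM, scaled per plate between neutral and stimulator controls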;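 note: PAF is a Pseudomonas aeruginosa culture filtrate used as stimulus; plate controls were PAF-stimulated DMSO wells for no effect and unstimulated DMSO wells for full effect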
Mdm2-MdmX conf: human Mdm2/MdmX binding inhibition, confirmed. shares compounds with Mdm2 MdmX PPI. luminescent assay. inhibition, % at 8 µM. 55% of 10,000 active; in the data active = inhibition above about 40%
Full FLuc ctr: counter-screen for Mdm2/MdmX inhibitors: full-length luciferase; 77% of 6,200 active; inhibition, % at 8 µM; SaOS-2 full-length luciferase counterscreen, luminescence; shares compounds with Mdm2 MdmX PPI;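 active = mean inhibition at 8 µM reaching about 37%, which flags the compound as non-specific, limit read from the data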;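 note: p53-null SaOS-2 cells with luciferase driven by a doxycycline-inducible promoter; compound on cells about two nights before reading with doxycycline added after day one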
Starred values were filed as active, the others as inactive. Sampled rows, rich in hits. Any-hit rate of the full collection: about 3.6%.

O=C(Nc1ccncc1)c1ccc2c(c1)S(=O)(=O)c1ccccc1C2=O was read as Peg3 prom inh 19, Mdm2 MdmX PPI 33, LGR2 inh -1, KKLEB tox 1, HSP90 inh 1 and CF NFkB block 5.
For CCc1sc2nc(SCC(=O)Nc3cc(C)on3)n(-c3cccc(OC)c3)c(=O)c2c1C the results were Peg3 prom inh 41, Mdm2 MdmX PPI 92*, KKLEB tox -22, HSP90 inh -4, CF NFkB block 35, Mdm2-MdmX conf 66* and Full FLuc ctr 77*.
For CCc1ccc(/C=C/c2c([N+](=O)[O-])c(=O)n(C)c(=O)n2C)cc1 the results were Peg3 prom inh 25, Mdm2 MdmX PPI 64*, LGR2 inh 40, KKLEB tox 7, HSP90 inh 9, CF NFkB block 19, Mdm2-MdmX conf 44* and Full FLuc ctr 40*.
`COc1ccc(-c2csc(NC(=O)c3ccccc3NS(=O)(=O)c3ccc(C)cc3)n2)cc1` gave Peg3 prom inh 55*, Mdm2 MdmX PPI 83*, LGR2 inh 33, KKLEB tox -52*, HSP90 inh 0, CF NFkB block 57*, Mdm2-MdmX conf 65* and Full FLuc ctr 54*.
Screening CCNC(=O)C[C@@H]1CC[C@H]2[C@@H](COc3ccc(NC(=O)c4ccc(F)cc4)cc3C(=O)N2C)O1 returned LGR2 inh -7.
For O=C(N/N=C/c1cc(Br)ccc1O)c1ccncc1 the results were Peg3 prom inh 31, Mdm2 MdmX PPI 20, LGR2 inh 18, KKLEB tox -10, HSP90 inh 2 and CF NFkB block 21.
Screening COc1ccc(C(=O)c2ccc(N(C)C)cc2)c(OC)c1 returned Peg3 prom inh -6, Mdm2 MdmX PPI 62*, LGR2 inh -2, KKLEB tox -13, HSP90 inh -2, CF NFkB block 17, Mdm2-MdmX conf 48* and Full FLuc ctr 37*.
For NC(=O)c1ccc(NC(=O)C#Cc2ccccc2)cc1 the results were Peg3 prom inh 58*, Mdm2 MdmX PPI 85*, LGR2 inh 17, KKLEB tox 2, HSP90 inh 0, CF NFkB block 22, Mdm2-MdmX conf 77* and Full FLuc ctr 51*.
`O=C(NCC[C@@H]1CC[C@@H](NS(=O)(=O)c2ccc(F)cc2)[C@H](CO)O1)Nc1ccc(Cl)cc1` gave LGR2 inh -5.
C[C@@H]1CN([C@H](C)CO)S(=O)(=O)c2ccc(/C=C/c3ccccc3)cc2O[C@@H]1CN(C)C was read as LGR2 inh 5.
Screening CCOc1ccc(-n2c(C)cc(C(=O)CCl)c2C)cc1 returned Peg3 prom inh 111*, Mdm2 MdmX PPI 94*, LGR2 inh -3, KKLEB tox -27, HSP90 inh 2, CF NFkB block 41, Mdm2-MdmX conf 55* and Full FLuc ctr 88*.
Screening COc1ccc(N2CC(C(=O)N/N=C/c3ccc([N+](=O)[O-])cc3)CC2=O)cc1 (stereo not drawn) returned Peg3 prom inh -8, Mdm2 MdmX PPI -5, LGR2 inh -9, KKLEB tox 1, HSP90 inh -2 and CF NFkB block -3.
Screening C/C(=N\NC(=O)c1ccc(Cl)cc1)c1ccccn1 returned Peg3 prom inh -25, Mdm2 MdmX PPI 96*, LGR2 inh -28, KKLEB tox 0, HSP90 inh 3, CF NFkB block -17 and Mdm2-MdmX conf 27.
`COc1ccc(OC)c(/C=N\NC(=O)c2ccc(-c3ccccc3)cc2)c1` gave Peg3 prom inh 9, Mdm2 MdmX PPI 4, LGR2 inh inconclusive, KKLEB tox 9, HSP90 inh 1 and CF NFkB block -48.
`CCOc1ccc(/C=C/C(O)=C2/C(=O)NC3(C)CC2c2ccccc2O3)cc1OC` (stereo not drawn) gave Peg3 prom inh 37, Mdm2 MdmX PPI 83*, LGR2 inh 17, KKLEB tox -11, HSP90 inh 0, CF NFkB block 15, Mdm2-MdmX conf 90* and Full FLuc ctr 23.
Screening O=C(CNC(=O)c1ccco1)N=Nc1c(O)n(CCc2ccccc2)c2ccccc12 returned Peg3 prom inh 8, Mdm2 MdmX PPI 62*, LGR2 inh 18, KKLEB tox 2, HSP90 inh 2, CF NFkB block 7, Mdm2-MdmX conf 56* and Full FLuc ctr 106*.
`CCOC(=O)c1sc(N/N=C/c2ccc(N(C)C)cc2)nc1C` gave Peg3 prom inh -47, Mdm2 MdmX PPI -4, LGR2 inh -27, KKLEB tox -11, HSP90 inh -2 and CF NFkB block 14.
For Cc1ccsc1CNc1ncnc2ccc(-c3c(C)noc3C)cc12 the results were Peg3 prom inh -33, Mdm2 MdmX PPI 94*, LGR2 inh 4, KKLEB tox -17, CF NFkB block -97, Mdm2-MdmX conf 69* and Full FLuc ctr 52*.
`CN(C)C(=O)C[C@@H]1CC[C@@H]2[C@@H](COc3ccc(NC(=O)NCc4ccccc4)cc3C(=O)N2C)O1` gave LGR2 inh -3.
`CN1c2ccc(-c3ccccc3F)cc2[C@@H]2[C@@H](CCN2C(=O)Nc2ccc(F)cc2)[C@@H]1CO` gave LGR2 inh -7.
`COC(=O)c1cc(=O)n(Cc2ccco2)c(=Nc2ccccc2)s1` gave LGR2 inh 10.
For Cc1ccc(OCCNC(=O)c2cccc(S(=O)(=O)NCc3ccccc3)c2)cc1 the results were Peg3 prom inh 19, Mdm2 MdmX PPI 60*, LGR2 inh 29, KKLEB tox -27, CF NFkB block 29, Mdm2-MdmX conf 77* and Full FLuc ctr 54*.
Screening O=c1cc(-c2cccc(F)c2)[nH]c2ccccc12 returned Peg3 prom inh -17, Mdm2 MdmX PPI 52*, LGR2 inh -17, KKLEB tox -4, HSP90 inh 3, CF NFkB block 34, Mdm2-MdmX conf 75* and Full FLuc ctr 78*.
O=C(CCc1ccccc1)NCC(c1ccco1)N1CCc2ccccc21 (stereo not drawn) was read as Peg3 prom inh 26, Mdm2 MdmX PPI 53*, LGR2 inh -7, KKLEB tox -10, CF NFkB block 24, Mdm2-MdmX conf 76* and Full FLuc ctr 66*.
Screening COCC(=O)Nc1ccc2c(c1)C(=O)N(C)C[C@@H](OC)[C@@H](C)CN(Cc1ccccc1F)[C@H](C)CO2 returned LGR2 inh 1.
